Source: PubChem BioAssay
FBW7 activator: FBW7 E3 ligase activators, primary screen, biochemical, AlphaScreen, human | F-box/WD repeat-containing protein 7 (Homo sapiens), Q969H0 | 650,000 compounds, 0.13% hits | normalized activity (activation), % at 26.1 µM | AID 1259310, 2017 | AlphaScreen FBW7–phospho-cyclin E peptide binding, activator screen; in the data active = normalized activity above about 1.9%;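 note: purified mutant Fbw7 with reduced substrate affinity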
Target sequence (Q969H0 whole entry, looked up): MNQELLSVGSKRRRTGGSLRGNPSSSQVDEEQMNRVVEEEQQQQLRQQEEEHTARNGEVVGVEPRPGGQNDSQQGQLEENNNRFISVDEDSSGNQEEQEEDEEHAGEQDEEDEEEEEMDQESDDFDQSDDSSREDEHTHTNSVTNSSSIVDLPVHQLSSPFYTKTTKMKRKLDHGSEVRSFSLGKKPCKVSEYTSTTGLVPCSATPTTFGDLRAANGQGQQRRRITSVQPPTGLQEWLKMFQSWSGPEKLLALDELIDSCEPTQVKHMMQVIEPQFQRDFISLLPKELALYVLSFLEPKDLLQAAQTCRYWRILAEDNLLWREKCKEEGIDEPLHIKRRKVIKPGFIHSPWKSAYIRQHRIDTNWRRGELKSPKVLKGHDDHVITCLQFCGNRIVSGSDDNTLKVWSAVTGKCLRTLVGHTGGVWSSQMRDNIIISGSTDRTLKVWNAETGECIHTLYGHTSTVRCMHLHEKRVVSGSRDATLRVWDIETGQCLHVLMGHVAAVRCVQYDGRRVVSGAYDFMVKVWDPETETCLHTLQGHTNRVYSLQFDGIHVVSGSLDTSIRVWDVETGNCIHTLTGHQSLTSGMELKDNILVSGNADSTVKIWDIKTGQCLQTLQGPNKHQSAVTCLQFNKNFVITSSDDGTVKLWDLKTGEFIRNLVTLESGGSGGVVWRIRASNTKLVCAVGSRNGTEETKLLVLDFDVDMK
TEAD-YAP block: TEAD-YAP interaction inhibition, primary screen, TEAD-YAP interaction inhibitor project, luminescence, HEK-TIYL cells. TEAD-Gal4/YAP UAS-luciferase luminescence. inhibition, % at 9.12 µM. 640,000 compounds, 1.4% hits. AID 1259422, 2018; in the data active = inhibition above about 32%;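 note: 0% = median of test compound wells and 100% = reference inhibitor wells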
MITF inh: MITF inhibitors, primary screen, biochemical, AlphaScreen, human. Microphthalmia-associated transcription factor (Homo sapiens), O75030. AlphaScreen MITF homodimerization, bead proximity signal. inhibition, % at 2.6 µM. 650,000 compounds, 0.91% hits; in the data active = inhibition above about 50%;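 note: 0% = vehicle wells with protein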
GPR151 ag: activators of human GPR151, primary screen, cell-based, PathHunter beta-arrestin, luminescence. G-protein coupled receptor 151 (Homo sapiens), Q8TDV0. PathHunter beta-arrestin GPR151 cells. activation, % at 11.2 µM. 650,000 compounds, 1% hits; in the data active = activation above about 4.9%;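 note: 0% = median of compound wells and 100% = cells with positive control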
* hit, by the source's call. Compounds with a hit are over-represented: about 3.5% of the library has one in this group of screens.

SMILES | FBW7 activator | TEAD-YAP block | MITF inh | GPR151 ag
CN(C)c1ncc(/C=C2/C(=O)NC(=O)N(Cc3ccco3)C2=O)cn1 | -0.5 | -6.9 | 79.2* | 0.5
O=C(c1cccc([N+](=O)[O-])c1)N1CCN(c2cccc(Cl)c2)CC1 | 0.5 | 13.4 | 8.4 | 0.6
COc1ccc(NC(=O)c2c(Cl)nc(Cl)c([N+](=O)[O-])c2Cl)cc1 | -0.1 | 85.2* | -2.2 | 3.0
OCCC1CN(Cc2ccc3c(c2)OCCO3)CCN1CCc1ccccc1 (configuration not stated) | 0.0 | 3.2 | -3.0 | 1.7
Cc1nc2ccc(NC(=O)c3cc(C(C)(C)C)nn3C)cc2[nH]1 | -0.3 | 1.2 | 4.5 | -1.2
COc1cc(N2CCOCC2)ccc1Nc1cc(-c2nocc2-c2cnn(C)c2)ccn1 | -0.3 | -13.0 | 2.5 | 0.7
O=C(c1cc(-c2cccc(O)c2)on1)N1CCCCCC1 | 0.0 | 31.1 | -7.8 | -0.5
Cc1cc(C)nc(-n2ncc(Cl)c(Cl)c2=O)n1 | 0.3 | 86.0* | 9.0 | -1.2
Oc1ccc(/C=N/Nc2nc3ccccc3[nH]2)c(O)c1 | -0.5 | 16.4 | 65.3* | -0.7
CCCCCC1CCC(c2ccc(-c3nc(Cc4ccccc4)no3)cc2)CC1 (configuration not stated) | 0.0 | 8.8 | -1.7 | -0.4
O=C(Nc1nc(-c2ccccn2)cs1)c1cccc(Oc2ccccc2)c1 | -0.1 | 37.1* | -1.8 | 2.0
COc1cc2nc(Nc3ccnn3C)nc(Nc3cc(OC)c(OC)c(OC)c3)c2cc1OC | 0.0 | 63.5* | 8.3 | 1.3
COc1cccc(C(=O)COc2ccc([N+](=O)[O-])cc2)c1 | -0.1 | -22.2 | -1.5 | 0.3
O=C1CSC(=S)N1/N=C/c1ccccc1OS(=O)(=O)c1ccccc1 | 0.1 | 4.6 | 12.2 | -0.8
Cc1cc(Nc2ccccc2)nc(Nc2ccc(-n3ccnc3)cc2)n1 | -0.1 | -0.8 | -2.2 | 4.5
Cc1ccc(S(=O)(=O)Nc2ccccc2C(=O)Nc2nc(-c3ccc(Br)cc3)cs2)cc1 | -0.3 | 38.1* | -8.0 | 1.9
CC(=O)Nc1ccc(Nc2ccnc(Nc3ccncn3)n2)cc1 | 0.1 | -16.2 | 9.8 | 3.9
COc1ccc(OC)c(C2C3=C(COC3=O)Nc3cc4c(cc32)OCO4)c1 (configuration not stated) | 0.6 | 54.7* | -6.8 | -0.8
O=C(Nc1ccc(N2CCCN(C(=O)C3CC3)CC2)cc1)c1ccc(-n2cccc2)cc1 | 0.2 | 32.6* | 8.8 | 2.4
CCOC(=O)C1=C(C)N=c2s/c(=C\c3ccc(OCc4ccccc4)cc3)c(=O)n2C1c1ccccc1 (configuration not stated) | -0.1 | 0.6 | 11.5 | -0.9
COC1=C(O)C(=O)c2c(cc3oc(C(C)=O)c(O)c3c2O)C1=O | -0.1 | 2.3 | 76.1* | -1.3
OCCN1CCN(c2ncnc3ccc(Br)cc23)CC1 | 0.1 | 38.7* | -18.0 | -0.1
CCn1c(Sc2ccc([N+](=O)[O-])cc2C=O)nnc1-c1ccco1 | -0.1 | 50.9* | -4.7 | -0.4
CC(C)c1cc(C(=O)Nc2ccc(Cl)cn2)nn1-c1nc2ccccc2s1 | 0.1 | 46.5* | 15.6 | 0.7
Cc1ccc(NC(=O)Cc2nn(C)c(=O)c3ccccc23)cc1F | 0.1 | 20.2 | 2.6 | 0.6
SMILES | FBW7 activator | TEAD-YAP block | MITF inh | GPR151 ag
CCN(CC)c1ccc2cc(I)c(=O)oc2c1 | 2.9* | -27.9 | -10.1 | 0.0
COc1ccc(-c2nc(Nc3ccc(NC(C)=O)cc3)c3ncn(-c4ccsc4)c3n2)cc1 | 0.2 | 43.2* | 6.7 | 0.1
COc1cccc(CN2CCC(C(=O)NC(C)C)CC2)c1 | 0.8 | 2.7 | 45.7 | 1.5
Cc1csc(=O)n1CCC(=O)Nc1ccccc1Cc1ccccc1 | 0.0 | 5.7 | 6.4 | -1.2
CCCCC(=O)Nc1ccc(-c2nc3cccnc3s2)cc1 | 0.2 | 7.3 | 4.3 | -1.5
O=C(c1cccs1)N(CCN(C(=O)c1cccs1)c1ccccc1)c1ccccc1 | -0.1 | 8.5 | 1.4 | -1.4
O=C(CSc1nncn1-c1ccccc1)Nc1nc2c(F)c(F)c(F)cc2s1 | 3.9* | -7.5 | 10.5 | -1.3
CCN(CC)Cc1c(C(=O)N/N=C/c2ccc(O)c([N+](=O)[O-])c2)nnn1-c1nonc1N | -0.2 | 11.7 | 74.7* | -0.9
Nc1ccc2cc3ccc(N)cc3nc2c1 | -0.3 | 4.4 | 75.0* | -0.4
COC(=O)CN1C(=O)C2(OCCCO2)c2cc(C)ccc21 | 0.0 | 1.4 | 6.0 | 0.8
O=C(Oc1cccc2ccccc12)c1cc2ccccc2oc1=O | 0.0 | 8.7 | 7.9 | 0.4
CC(C)c1ccc(C2/C(=C(/O)c3ccc(F)cc3)C(=O)C(=O)N2CCCN(C)C)cc1 (configuration not stated) | 0.1 | -0.8 | 5.6 | -0.2
O=C(Nc1noc2ccccc12)c1ccccc1 | 0.0 | 50.5* | -9.6 | -8.0
Cc1ccc(NC(=O)Nc2ccc3ccccc3c2)cc1 | -0.1 | -31.6 | -17.5 | -1.0
CCCc1[nH]nc2c1C(c1c(OC)cc(OC)cc1OC)C(C#N)=C(N)O2 (configuration not stated) | -0.2 | 2.7 | 11.6 | 0.8
C/C(CC(=O)Nc1ccccc1C#N)=N\NC(=O)c1ccncc1 | 1.9* | 5.7 | 8.7 | 0.7
CCOc1ccc(/C=C2/Sc3ccc(C(=O)N4CCCC4)cc3N(C)C2=O)cc1OC | 0.2 | -8.2 | 1.8 | -1.1
Cc1ccc(OCCN2CCOCC2)c(Cl)c1 | -0.1 | -4.2 | -7.2 | 1.7
COc1cc(CNc2ccc(F)c(Cl)c2)cc(OC)c1O | -0.3 | 3.4 | 1.5 | 0.3
COc1c(C)c2c(c(O)c1C/C=C(\C)CCC(=O)OCCN1CCOCC1)C(=O)OC2 | 0.1 | 47.9* | -3.7 | -1.7
COc1ccccc1NC(=O)Nc1cc(C)cn(Cc2ccccc2Cl)c1=O | 0.2 | 3.6 | 16.1 | 1.6
O=C(O)Cc1sc(NCc2ccco2)nc1-c1cccs1 | 0.4 | 0.3 | 18.0 | 1.4
Nc1ccc(S(=O)(=O)O)cc1.Nc1ccc(S(=O)(=O)O)cc1.[Zn+2] | 0.2 | -3.9 | 10.7 | 0.7
CCC(C(=O)O)N1C(=O)/C(=C\c2ccco2)SC1=S (configuration not stated) | -0.1 | -6.2 | 59.3* | 0.9
Cc1ccc(S(=O)(=O)N(CCC(=O)N2CCC3(CC2)OCCO3)Cc2c(Cl)cccc2Cl)cc1 | 0.4 | -2.7 | 21.2 | -1.4
SMILES | FBW7 activator | TEAD-YAP block | MITF inh | GPR151 ag
CCN1CCN(C(=O)c2cc(C(C)C)n(-c3nc4ccccc4s3)n2)CC1 | -0.3 | 81.4* | -3.9 | -0.2
CCc1ccc2c(c1)[C@H]1OCC[C@H]1[C@@H](c1cccs1)N2 | 0.0 | 46.9* | 17.1 | 1.2
FC(F)(F)C1=Nc2cccc3cccc(c23)N1 | -0.4 | 6.3 | 114.1* | 0.1
O=C(Nc1cc(Cl)ccc1O)c1ccc(Cl)c(C(=O)c2ccc(Cl)cc2)c1 | 0.3 | 32.7* | 16.3 | -0.6
Cn1ccc(=O)c2c(-c3ccccc3)nc3nonc3c21 | 0.0 | 1.4 | 11.0 | -0.1
O=C(NCCOc1cccnc1)c1ccc(OC2CCN(CCc3ccccc3)CC2)cc1 | -0.1 | 42.1* | 17.0 | -1.6
Cc1ccc(NC(=S)N(CCCN2CCCC(C)C2)Cc2ccco2)cc1 (configuration not stated) | -0.2 | 0.0 | -9.5 | 0.3
CC(=O)Nc1ccc(NC(=O)c2ccccc2Sc2ccc([N+](=O)[O-])cc2)cc1 | 0.0 | -2.1 | -0.9 | 1.6
CNC(=O)c1ccccc1Nc1cc(NCc2ccccc2)ncc1C(F)(F)F | 0.1 | 22.0 | 17.9 | 0.7
